# Assay results as given in PubChem BioAssay.
# The source made the active and inactive calls.
# Assays:
# [1] = optical density shifts of acrAB sulA E. coli – strain DRC41, OD650, 48 h, E. coli filamentation inducer project, primary screen (AID 1152); details: higher = more signal, called active from +8 up or from −8 down;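 note: E. coli MC1000 strain DRC41 lacking acrAB efflux pump and sulA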
# [2] = probe aLefty1 binding on compound microarray – biochemical, small-molecule microarray, 635/667 nm fluorescence, primary screen (AID 1153); details: higher = more signal;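 note: score merges spot fluorescence with signal-to-noise ratio from the scanned slide images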
# [3] = plasmodial surface anion channel blockers, osmotic lysis – cell-based, P. falciparum Indochina, OD700, 1 h, primary screen (AID 1154); details: P. falciparum Indochina infected RBC osmotic lysis, higher = more signal, called active from +8 up or from −8 down
# [4] = plasmodial surface anion channel blockers, osmotic lysis – cell-based, P. falciparum Indochina, OD700, 2 h, primary screen (AID 1155);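 note: lysis reports solute entry through the parasite surface anion channel PSAC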; details: P. falciparum Indochina infected erythrocytes, higher = more signal, called active from +8 up or from −8 down
# [5] = changes in parasitized red cell lysis, either direction – P. falciparum Indochina, OD700, 3 h, PSAC antagonist project, primary screen (AID 1156); details: P. falciparum-infected erythrocytes, osmotic lysis, higher = more signal, called active from +8 up or from −8 down
# [6] = plasmodial surface anion channel blockers, osmotic lysis – cell-based, P. falciparum Indochina, OD700, 18 h, primary screen (AID 1157); details: P. falciparum Indochina infected erythrocytes, osmotic lysis OD700, 18 h; higher = more signal, called active from +8 up or from −8 down
# [7] = S6 kinase pathway phospho-S6 level changes – cell-based, A549, cytoblot, luminescence, serum-stimulated, primary screen (AID 1158); details: 5 h, higher = more signal;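 note: serum-stimulated A549 lung adenocarcinoma cells; signal is phosphorylated S6 detected by cytoblot immunostaining with HRP secondary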
# [8] = target: NADPH oxidase 2 (Homo sapiens) (UniProt P04839); experiment: compounds shifting NOX2 Amplex Red fluorescence – cell-based, HEK293-NOX2, PMA-stimulated, NOX inhibitor project, primary screen (AID 1159); details: 45 min, higher = more signal, called active from +8 up or from −8 down; note: test concentration not given here
# NADPH oxidase 2 (Homo sapiens), sequence (P04839 whole entry, looked up): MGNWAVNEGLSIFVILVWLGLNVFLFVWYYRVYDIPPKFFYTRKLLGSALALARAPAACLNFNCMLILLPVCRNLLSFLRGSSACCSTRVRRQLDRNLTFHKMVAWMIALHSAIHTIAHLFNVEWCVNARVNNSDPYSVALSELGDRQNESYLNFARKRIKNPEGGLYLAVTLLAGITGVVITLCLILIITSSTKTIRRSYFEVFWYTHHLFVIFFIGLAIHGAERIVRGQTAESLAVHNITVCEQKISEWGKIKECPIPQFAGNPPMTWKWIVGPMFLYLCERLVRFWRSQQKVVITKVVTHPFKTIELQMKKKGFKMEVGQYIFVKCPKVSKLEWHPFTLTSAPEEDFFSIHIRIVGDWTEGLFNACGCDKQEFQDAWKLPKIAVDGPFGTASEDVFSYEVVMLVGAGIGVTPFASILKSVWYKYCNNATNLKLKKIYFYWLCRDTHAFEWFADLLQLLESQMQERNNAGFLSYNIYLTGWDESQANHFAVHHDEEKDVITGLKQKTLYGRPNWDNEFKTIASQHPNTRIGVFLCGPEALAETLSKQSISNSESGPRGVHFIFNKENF
# [9] = target: NADPH oxidase 4 (Homo sapiens) (UniProt Q9NPH5); experiment: compounds shifting NOX4 Amplex Red fluorescence – cell-based, HEK293-NOX4, tetracycline-induced, NOX inhibitor project, primary screen (AID 1160); details: HEK293-NOX4, Amplex Red H2O2 fluorescence, 45 min; higher = more signal, called active from +8 up or from −8 down
# NADPH oxidase 4 (Homo sapiens), sequence (Q9NPH5 whole entry, looked up): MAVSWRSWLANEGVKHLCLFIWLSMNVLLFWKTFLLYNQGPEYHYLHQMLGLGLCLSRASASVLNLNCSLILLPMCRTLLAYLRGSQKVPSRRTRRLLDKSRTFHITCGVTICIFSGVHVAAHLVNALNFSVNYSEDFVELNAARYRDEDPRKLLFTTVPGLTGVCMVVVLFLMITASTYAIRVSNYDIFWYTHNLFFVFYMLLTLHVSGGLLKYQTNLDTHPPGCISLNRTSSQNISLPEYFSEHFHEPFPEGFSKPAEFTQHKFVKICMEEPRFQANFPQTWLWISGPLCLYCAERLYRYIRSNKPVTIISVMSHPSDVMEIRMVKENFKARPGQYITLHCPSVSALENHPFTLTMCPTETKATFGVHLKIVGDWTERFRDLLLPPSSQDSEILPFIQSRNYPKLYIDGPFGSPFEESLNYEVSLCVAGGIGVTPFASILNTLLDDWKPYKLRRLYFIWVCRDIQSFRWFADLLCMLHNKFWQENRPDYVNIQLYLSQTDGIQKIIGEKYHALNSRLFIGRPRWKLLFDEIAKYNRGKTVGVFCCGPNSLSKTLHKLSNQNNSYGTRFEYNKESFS
# [10] = target: NADPH oxidase 5 (Homo sapiens) (UniProt Q96PH1); experiment: compounds shifting NOX5 Amplex Red fluorescence – cell-based, HEK293-NOX5, NOX inhibitor project, primary screen (AID 1161); details: HEK293-NOX5, ionomycin, 45 min, higher = more signal
# NADPH oxidase 5 (Homo sapiens), sequence (Q96PH1 whole entry, looked up): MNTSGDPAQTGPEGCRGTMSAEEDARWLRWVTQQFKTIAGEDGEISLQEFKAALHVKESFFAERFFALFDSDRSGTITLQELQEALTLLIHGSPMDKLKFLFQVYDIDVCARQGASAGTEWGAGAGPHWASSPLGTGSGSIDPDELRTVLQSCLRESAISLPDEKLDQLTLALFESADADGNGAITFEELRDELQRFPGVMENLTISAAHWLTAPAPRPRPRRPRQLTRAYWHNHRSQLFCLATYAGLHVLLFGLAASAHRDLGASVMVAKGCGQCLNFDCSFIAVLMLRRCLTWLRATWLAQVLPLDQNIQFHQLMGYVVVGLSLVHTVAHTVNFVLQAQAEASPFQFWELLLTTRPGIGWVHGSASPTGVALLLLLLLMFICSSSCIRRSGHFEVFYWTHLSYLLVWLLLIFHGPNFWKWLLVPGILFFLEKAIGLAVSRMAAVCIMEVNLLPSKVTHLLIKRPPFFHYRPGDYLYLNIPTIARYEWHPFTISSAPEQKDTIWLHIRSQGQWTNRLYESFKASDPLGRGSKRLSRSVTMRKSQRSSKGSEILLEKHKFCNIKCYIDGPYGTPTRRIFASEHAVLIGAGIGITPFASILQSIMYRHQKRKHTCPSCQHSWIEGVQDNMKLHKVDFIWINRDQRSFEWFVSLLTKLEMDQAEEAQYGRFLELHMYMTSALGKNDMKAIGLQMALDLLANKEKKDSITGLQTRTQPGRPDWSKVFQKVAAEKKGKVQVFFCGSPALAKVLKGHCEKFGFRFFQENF
# [11] = compound effects on lung adenocarcinoma cell viability – A549, calcein-AM fluorescence, 48 h, basal, profiling panel (AID 1162); details: higher = more signal; note: test concentration not given here
# [12] = compound effects on differentiated 3T3-L1 adipocyte viability – cell-based, 3T3-L1 adipocytes, calcein-AM fluorescence, 48 h, basal, profiling panel (AID 1163); details: 3T3-L1 adipocytes viability, higher = more signal; note: test concentration not given here
# [13] = compound effects on hepatocellular carcinoma cell viability – HepG2, calcein-AM fluorescence, 48 h, basal, profiling panel (AID 1164); details: higher = more signal; note: test concentration not given here
# [14] = compound effects on multiple myeloma cell viability – MM1S, calcein-AM fluorescence, 48 h, basal, profiling panel (AID 1165); details: higher = more signal;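 note: viability of MM1S multiple myeloma cells under basal unstimulated conditions; test concentration not given here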
# [15] = calcein-AM signal in unstimulated myeloma cells – cell-based, calcein-AM fluorescence, 48 h, PK04 Diversity Set, profiling panel (AID 1166); details: RPMI8226 myeloma viability, higher = more signal;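 note: cells grown under basal conditions without added stimulus; test concentration not given here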
# [16] = JC-1 mitochondrial signal, unstimulated HepG2 cells – cell-based, JC-1 fluorescence, 24 h, 100 nL compound, profiling panel (AID 1167); details: HepG2 mitochondrial potential, higher = more signal; note: test concentration not given here
# [17] = JC-1 mitochondrial signal, unstimulated adipocytes – cell-based, JC-1 fluorescence, 3T3-L1 adipocytes, 24 h, 100 nL compound, profiling panel (AID 1168); details: JC-1 mitochondrial fluorescence, higher = more signal, called active from +8 up or from −8 down; note: test concentration not given here
# [18] = JC-1 mitochondrial signal, unstimulated myeloma cells – cell-based, JC-1 fluorescence, RPMI8226, 24 h, 100 nL compound, profiling panel (AID 1169); details: JC-1 mitochondrial potential fluorescence, higher = more signal; note: test concentration not given here
# [19] = JC-1 mitochondrial signal, unstimulated MM1S myeloma – cell-based, JC-1 fluorescence, 24 h, 100 nL compound, profiling panel (AID 1170); details: MM1S mitochondrial potential, higher = more signal; note: test concentration not given here
# [20] = resazurin metabolic signal in A549 cells – cell-based, resazurin fluorescence, 24 h, PK04 Diversity Set, profiling panel (AID 1171); details: A549 viability, higher = more signal, called active from +8 up or from −8 down; note: test concentration not given here
Structure (SMILES),z-score [1],composite z-score [2],z-score [3],z-score [4],z-score [5],z-score [6],z-score [7],z-score [8],z-score [9],z-score [10],z-score [11],z-score [12],z-score [13],z-score [14],z-score [15],z-score [16],z-score [17],z-score [18],z-score [19],z-score [20]
C=CCNC(=O)[C@H]1[C@@H]2C(=O)O[C@@H](c3ccccc3)[C@@H](c3ccccc3)N2[C@@H](c2ccccc2OCCO)[C@]12C(=O)N(C(=O)OCCOC)c1ccc(C#CCC(C(=O)OC)C(=O)OC)cc12,2.88 (inactive),0.042,2.93 (inactive),-0.183 (inactive),0.824 (inactive),-2.13 (inactive),2.23,0.819 (inactive),0.0202 (inactive),0.521,0.208,2.2,0.128,-2.95,-3.66,0.348,1.54 (inactive),-1.02,-1.35,-0.131 (inactive)
O=C(NCc1ccccc1)c1ccc(Br)cc1[N+](=O)[O-],-1.03 (inactive),-0.17,-0.403 (inactive),-0.0642 (inactive),-1.3 (inactive),0.0836 (inactive),-0.597,-0.564 (inactive),-0.281 (inactive),-0.032,-0.787,0.0153,0.0565,-0.0086,0.287,-0.0457,0.346 (inactive),-0.745,0.189,0.0828 (inactive)
O=[N+]([O-])c1ccc(C[n+]2ccc3ccc(O)cc3c2)o1,0.653 (inactive),-0.283,1.08 (inactive),-0.678 (inactive),-0.859 (inactive),-1.53 (inactive),0.829,-0.94 (inactive),-1.09 (inactive),-0.424,1.21,0.233,-0.489,0.216,0.705,-1.43,-0.157 (inactive),-0.158,0.648,-1.02 (inactive)
COC(=O)C1=CC(c2ccc(CO)cc2)=CC(c2cccs2)N(Cc2cccc(OC(F)(F)F)c2)C=C1C(=O)OC (stereo not given),-1.66 (inactive),0.641,10.9 (active),1.87 (inactive),0.615 (inactive),1.43 (inactive),-0.264,-1.76 (inactive),-1.96 (inactive),-2.87,-0.425,0.531,-0.282,-1.63,-2.08,-0.908,-1.25 (inactive),-0.838,-0.459,-0.0711 (inactive)
N#Cc1ccc(NN2C(C(O)c3ccc(I)cc3)C=CC3C(=O)N(c4ccccc4)C(=O)C32)cc1 (stereo not given),-1.95 (inactive),0.526,9.81 (active),3.64 (inactive),-1.43 (inactive),2.57 (inactive),-0.484,-2.64 (inactive),-4.46 (inactive),-2.48,-0.668,-0.392,0.0254,-1.03,-0.251,-0.895,0.641 (inactive),-0.586,-0.263,-0.383 (inactive)
O=C/C=C/c1ccc(/C=C/c2ccccc2)cc1,2.42 (inactive),0.25,3.87 (inactive),-0.941 (inactive),1.17 (inactive),-1.73 (inactive),0.972,0.825 (inactive),-1.69 (inactive),1.4,1,-0.111,-0.167,-3.21,-4.46,-0.228,1.26 (inactive),-0.949,-2.1,0.22 (inactive)
C=CC[C@]1(C(=O)N2CCCCC2)N=C(c2ccc(OCCCO)cc2)O[C@H]1c1ccccc1N=[N+]=[N-],0.297 (inactive),0.707,35.8 (active),31.6 (active),4.43 (inactive),8.93 (active),0.0944,-1.88 (inactive),0.898 (inactive),-0.971,-0.871,1.65,-0.715,-1.56,-2.55,0.654,0.866 (inactive),-1.17,-0.511,-1.19 (inactive)
Cc1ccc(S[C@]2(C(=O)NCCCN(C)C)CC(=O)N(C3CCCCC3)[C@@H]2c2ccc(CO)cc2I)cc1,1.16 (inactive),0.0919,14 (active),1.35 (inactive),1.39 (inactive),-1.07 (inactive),1.72,-4.81 (inactive),-1.42 (inactive),0.549,-0.272,1.8,-4.31,-3.25,-3.08,1.8,0.794 (inactive),-0.644,-1.84,-0.835 (inactive)
CO[C@@H]1COC(=O)CC=C[C@H](C)COC(=O)[C@H](Cc2ccccc2)NC(=O)CC=C[C@H]1C,0.106 (inactive),-0.358,-0.0544 (inactive),-0.866 (inactive),-0.295 (inactive),-1.49 (inactive),0.681,-0.486 (inactive),0.845 (inactive),0.528,0.392,0.509,0.674,0.305,0.333,0.883,0.258 (inactive),-0.146,-0.597,-0.145 (inactive)
